The source of these data is ChEMBL document CHEMBL1961873, “Compounds: GSK PKIS; Assays: Nanosyn kinase panel” (2012).

Molecules are shown by their SMILES.

The target in assay [1] is T1, Inhibitor of nuclear factor kappa-B kinase subunit epsilon (Homo sapiens) (UniProt Q14164).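 Further: reported values are averaged percent inhibition figures against human IKKε.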
T1 sequence (whole entry): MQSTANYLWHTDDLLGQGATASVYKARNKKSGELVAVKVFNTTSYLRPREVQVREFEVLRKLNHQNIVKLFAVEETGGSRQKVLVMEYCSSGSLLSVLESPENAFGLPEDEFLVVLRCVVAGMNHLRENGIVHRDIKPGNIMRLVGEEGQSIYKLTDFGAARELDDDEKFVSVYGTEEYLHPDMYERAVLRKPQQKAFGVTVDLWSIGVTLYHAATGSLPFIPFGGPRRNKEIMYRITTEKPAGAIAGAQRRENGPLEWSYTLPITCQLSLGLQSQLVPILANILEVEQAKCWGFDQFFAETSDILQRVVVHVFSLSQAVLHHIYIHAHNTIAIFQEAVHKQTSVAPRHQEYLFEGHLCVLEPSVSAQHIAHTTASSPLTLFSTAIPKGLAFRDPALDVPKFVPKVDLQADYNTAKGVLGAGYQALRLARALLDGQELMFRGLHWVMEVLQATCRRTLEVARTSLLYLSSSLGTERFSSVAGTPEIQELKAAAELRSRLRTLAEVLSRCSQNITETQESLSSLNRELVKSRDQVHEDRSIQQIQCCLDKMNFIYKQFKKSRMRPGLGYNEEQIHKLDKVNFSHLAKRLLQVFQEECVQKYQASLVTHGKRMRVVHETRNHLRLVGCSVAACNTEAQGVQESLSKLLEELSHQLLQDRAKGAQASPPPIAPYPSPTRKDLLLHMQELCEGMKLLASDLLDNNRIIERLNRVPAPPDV
The conditions noted are these: at 1 µM.

Assay [2] concerns the target T2, Serine/threonine-protein kinase Nek1 (Homo sapiens) (UniProt Q96PY6).
T2 sequence (whole entry): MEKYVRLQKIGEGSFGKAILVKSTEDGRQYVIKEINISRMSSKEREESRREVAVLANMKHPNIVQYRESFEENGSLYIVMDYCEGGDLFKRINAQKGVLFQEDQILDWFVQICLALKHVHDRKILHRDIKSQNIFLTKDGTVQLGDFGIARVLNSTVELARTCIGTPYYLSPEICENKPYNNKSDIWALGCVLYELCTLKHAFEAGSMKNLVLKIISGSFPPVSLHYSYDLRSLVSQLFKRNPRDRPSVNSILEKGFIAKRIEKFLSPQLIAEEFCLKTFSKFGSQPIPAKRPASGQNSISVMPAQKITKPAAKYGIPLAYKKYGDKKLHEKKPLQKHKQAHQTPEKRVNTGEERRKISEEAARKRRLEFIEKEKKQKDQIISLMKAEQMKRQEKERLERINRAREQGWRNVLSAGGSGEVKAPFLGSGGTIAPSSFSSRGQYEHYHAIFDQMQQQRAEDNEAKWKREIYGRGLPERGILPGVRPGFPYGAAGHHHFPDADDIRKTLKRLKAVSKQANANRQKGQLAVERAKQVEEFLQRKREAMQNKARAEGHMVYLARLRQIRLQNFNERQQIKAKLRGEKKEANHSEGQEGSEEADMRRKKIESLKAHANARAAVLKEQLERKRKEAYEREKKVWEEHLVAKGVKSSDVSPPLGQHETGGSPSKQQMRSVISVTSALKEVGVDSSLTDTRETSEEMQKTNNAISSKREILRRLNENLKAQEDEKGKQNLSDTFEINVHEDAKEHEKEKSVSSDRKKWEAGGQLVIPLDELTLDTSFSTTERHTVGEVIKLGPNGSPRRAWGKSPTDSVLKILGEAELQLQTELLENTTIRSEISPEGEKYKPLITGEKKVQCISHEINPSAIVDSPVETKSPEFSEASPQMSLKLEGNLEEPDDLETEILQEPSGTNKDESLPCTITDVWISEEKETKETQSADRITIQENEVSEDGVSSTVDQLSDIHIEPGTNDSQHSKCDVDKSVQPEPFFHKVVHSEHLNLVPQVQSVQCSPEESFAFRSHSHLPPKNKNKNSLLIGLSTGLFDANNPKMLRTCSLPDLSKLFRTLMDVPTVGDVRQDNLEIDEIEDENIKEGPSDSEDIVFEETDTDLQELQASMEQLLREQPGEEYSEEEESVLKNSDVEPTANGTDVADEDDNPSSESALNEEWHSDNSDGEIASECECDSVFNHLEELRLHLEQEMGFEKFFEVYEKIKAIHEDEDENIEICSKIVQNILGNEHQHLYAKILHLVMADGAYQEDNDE
The conditions noted are these: at 0.1 µM.

For assay [3], the target named is T2, Serine/threonine-protein kinase Nek1 (Homo sapiens). The conditions noted are these: at 1 µM.
The target in assay [4] is T3, Serine/threonine-protein kinase Nek2 (Homo sapiens) (UniProt P51955).
T3 sequence (whole entry): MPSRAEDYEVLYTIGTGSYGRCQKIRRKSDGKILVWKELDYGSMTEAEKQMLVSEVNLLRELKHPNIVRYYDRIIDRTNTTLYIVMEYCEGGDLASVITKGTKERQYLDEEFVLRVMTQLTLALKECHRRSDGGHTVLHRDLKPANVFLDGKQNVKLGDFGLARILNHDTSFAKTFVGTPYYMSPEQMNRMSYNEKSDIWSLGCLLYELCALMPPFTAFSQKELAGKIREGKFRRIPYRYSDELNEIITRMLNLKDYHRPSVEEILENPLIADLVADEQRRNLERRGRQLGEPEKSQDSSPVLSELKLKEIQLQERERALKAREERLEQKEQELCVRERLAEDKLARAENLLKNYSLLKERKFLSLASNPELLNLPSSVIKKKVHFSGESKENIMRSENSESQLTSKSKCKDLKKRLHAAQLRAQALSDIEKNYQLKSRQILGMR
To be noted: at 0.1 µM.

Assay [5] has as its target T3, Serine/threonine-protein kinase Nek2 (Homo sapiens). To be noted: at 1 µM.
Assay [6] deals with Serine/threonine-protein kinase Nek6 (Homo sapiens) (UniProt Q9HC98). The conditions noted are these: at 0.1 µM.
Assay [7] shares this target. To be noted: at 1 µM.
Assay [8] addresses Serine/threonine-protein kinase Nek7 (Homo sapiens) (UniProt Q8TDX7). The conditions noted are these: at 0.1 µM.
The target is the same in assay [9]. The conditions noted are these: at 1 µM.
Assay [10] deals with T4, Serine/threonine-protein kinase Nek9 (Homo sapiens) (UniProt Q8TD19).
T4 sequence (whole entry): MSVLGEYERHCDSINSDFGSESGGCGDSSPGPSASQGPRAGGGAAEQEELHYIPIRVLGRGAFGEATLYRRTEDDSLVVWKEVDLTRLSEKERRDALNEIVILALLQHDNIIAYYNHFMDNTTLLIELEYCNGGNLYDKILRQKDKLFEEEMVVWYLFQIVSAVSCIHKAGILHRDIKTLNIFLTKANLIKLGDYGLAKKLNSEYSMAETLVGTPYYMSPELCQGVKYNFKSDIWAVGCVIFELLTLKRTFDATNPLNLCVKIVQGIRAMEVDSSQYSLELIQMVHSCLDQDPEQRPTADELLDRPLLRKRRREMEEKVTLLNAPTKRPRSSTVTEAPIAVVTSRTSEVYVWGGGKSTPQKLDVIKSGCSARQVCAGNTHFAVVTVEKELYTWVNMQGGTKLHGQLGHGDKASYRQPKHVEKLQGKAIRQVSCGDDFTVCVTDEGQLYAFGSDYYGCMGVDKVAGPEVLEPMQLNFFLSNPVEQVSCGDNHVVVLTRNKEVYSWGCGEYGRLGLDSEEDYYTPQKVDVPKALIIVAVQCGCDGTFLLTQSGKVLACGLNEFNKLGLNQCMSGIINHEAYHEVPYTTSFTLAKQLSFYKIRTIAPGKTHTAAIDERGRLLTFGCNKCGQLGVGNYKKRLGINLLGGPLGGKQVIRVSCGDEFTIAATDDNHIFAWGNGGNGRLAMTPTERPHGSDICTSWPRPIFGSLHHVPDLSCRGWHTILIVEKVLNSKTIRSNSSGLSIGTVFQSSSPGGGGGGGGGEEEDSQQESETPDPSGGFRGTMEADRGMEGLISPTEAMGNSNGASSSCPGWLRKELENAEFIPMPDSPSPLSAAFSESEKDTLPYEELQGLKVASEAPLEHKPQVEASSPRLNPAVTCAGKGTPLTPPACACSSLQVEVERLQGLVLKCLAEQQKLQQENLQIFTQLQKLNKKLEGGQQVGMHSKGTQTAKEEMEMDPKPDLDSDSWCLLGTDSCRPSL
To be noted: at 0.1 µM.

Assay [11] concerns the target T4, Serine/threonine-protein kinase Nek9 (Homo sapiens). To be noted: at 1 µM.
Assay [12] has as its target Serine/threonine-protein kinase PLK1 (Homo sapiens) (UniProt P53350). The conditions noted are these: at 0.1 µM.
Assay [13] shares this target. To be noted: at 1 µM.
The target in assay [14] is T5, Dual specificity protein kinase TTK (Homo sapiens) (UniProt P33981).
T5 sequence (whole entry): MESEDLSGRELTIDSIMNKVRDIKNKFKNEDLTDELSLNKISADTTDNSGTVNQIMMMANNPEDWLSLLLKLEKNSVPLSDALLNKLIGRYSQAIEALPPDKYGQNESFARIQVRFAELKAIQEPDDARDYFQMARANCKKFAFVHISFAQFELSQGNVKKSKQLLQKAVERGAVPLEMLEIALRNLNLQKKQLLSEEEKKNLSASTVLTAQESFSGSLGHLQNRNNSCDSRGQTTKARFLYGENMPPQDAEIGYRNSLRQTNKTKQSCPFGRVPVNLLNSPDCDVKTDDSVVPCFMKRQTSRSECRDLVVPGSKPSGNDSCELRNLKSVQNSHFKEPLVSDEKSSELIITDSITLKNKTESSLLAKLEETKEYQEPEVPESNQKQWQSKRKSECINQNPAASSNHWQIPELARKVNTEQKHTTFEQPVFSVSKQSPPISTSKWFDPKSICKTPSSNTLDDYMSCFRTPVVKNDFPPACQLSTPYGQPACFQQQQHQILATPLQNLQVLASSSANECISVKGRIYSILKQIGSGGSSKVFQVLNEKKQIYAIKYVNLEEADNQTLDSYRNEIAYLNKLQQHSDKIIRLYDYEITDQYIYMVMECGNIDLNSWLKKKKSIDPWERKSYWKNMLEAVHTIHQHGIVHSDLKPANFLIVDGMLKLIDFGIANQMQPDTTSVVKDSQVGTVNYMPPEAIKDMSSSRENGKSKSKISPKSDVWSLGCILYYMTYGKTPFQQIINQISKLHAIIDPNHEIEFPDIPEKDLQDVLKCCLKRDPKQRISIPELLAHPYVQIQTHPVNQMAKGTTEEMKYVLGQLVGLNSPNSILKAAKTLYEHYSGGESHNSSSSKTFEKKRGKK
To be noted: at 0.1 µM.

Assay [15] has as its system T6, Receptor-type tyrosine-protein kinase FLT3 (Homo sapiens), P36888 [D835Y].
T6 sequence (whole entry): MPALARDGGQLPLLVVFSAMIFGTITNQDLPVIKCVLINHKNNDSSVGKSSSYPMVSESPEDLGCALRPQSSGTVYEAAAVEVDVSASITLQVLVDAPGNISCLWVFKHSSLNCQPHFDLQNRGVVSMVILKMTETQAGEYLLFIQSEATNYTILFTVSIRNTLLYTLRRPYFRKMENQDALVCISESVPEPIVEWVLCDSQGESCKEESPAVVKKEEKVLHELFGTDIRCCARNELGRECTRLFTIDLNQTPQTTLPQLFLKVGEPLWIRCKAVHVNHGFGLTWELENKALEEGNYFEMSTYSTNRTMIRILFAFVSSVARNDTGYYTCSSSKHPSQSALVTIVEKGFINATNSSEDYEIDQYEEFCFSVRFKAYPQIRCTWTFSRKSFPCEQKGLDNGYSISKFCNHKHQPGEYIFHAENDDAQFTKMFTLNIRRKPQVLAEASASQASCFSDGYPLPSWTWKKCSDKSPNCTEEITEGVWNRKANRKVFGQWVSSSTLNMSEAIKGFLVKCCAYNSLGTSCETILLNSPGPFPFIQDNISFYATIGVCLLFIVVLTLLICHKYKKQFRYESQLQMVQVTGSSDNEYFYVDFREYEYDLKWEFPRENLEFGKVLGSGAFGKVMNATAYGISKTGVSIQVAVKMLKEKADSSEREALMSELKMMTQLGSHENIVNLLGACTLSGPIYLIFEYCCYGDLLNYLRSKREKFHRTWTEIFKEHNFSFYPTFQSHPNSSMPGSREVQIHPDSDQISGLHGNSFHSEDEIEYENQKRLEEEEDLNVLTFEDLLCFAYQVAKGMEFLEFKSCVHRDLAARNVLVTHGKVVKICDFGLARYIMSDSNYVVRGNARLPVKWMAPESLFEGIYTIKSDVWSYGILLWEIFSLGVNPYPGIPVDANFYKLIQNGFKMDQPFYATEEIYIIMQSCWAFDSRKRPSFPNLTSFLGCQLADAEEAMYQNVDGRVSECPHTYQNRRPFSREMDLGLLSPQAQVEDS
To be noted: at 1 µM.

Assay [16] addresses Vascular endothelial growth factor receptor 3 (Homo sapiens) (UniProt P35916). To be noted: at 0.1 µM.
The target is the same in assay [17]. To be noted: at 1 µM.
Assay [18] deals with Macrophage colony-stimulating factor 1 receptor (Homo sapiens) (UniProt P07333). To be noted: at 0.1 µM.
The target is the same in assay [19]. The conditions noted are these: at 1 µM.
Assay [20] addresses Tyrosine-protein kinase Fyn (Homo sapiens) (UniProt P06241). The conditions noted are these: at 0.1 µM.

Chain of Serine/threonine-protein kinase Nek7 (Homo sapiens) (Q8TDX7 whole entry, looked up): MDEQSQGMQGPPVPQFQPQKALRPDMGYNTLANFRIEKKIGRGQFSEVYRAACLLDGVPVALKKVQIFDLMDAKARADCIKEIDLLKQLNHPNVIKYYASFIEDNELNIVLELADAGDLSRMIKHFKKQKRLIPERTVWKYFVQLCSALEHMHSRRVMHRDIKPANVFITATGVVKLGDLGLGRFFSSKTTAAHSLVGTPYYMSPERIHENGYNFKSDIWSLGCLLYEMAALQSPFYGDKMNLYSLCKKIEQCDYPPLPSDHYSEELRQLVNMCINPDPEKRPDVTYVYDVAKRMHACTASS
Chain of Serine/threonine-protein kinase Nek6 (Homo sapiens) (Q9HC98 whole entry): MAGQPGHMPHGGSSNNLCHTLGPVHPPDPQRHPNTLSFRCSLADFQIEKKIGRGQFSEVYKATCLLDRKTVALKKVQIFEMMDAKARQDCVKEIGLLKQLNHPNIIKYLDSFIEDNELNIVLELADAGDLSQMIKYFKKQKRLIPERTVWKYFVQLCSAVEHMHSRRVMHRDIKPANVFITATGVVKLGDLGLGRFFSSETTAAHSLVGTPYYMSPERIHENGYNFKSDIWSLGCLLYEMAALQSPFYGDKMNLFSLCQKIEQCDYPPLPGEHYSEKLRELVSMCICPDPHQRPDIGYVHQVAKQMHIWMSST
Chain of Macrophage colony-stimulating factor 1 receptor (Homo sapiens) (P07333 whole entry): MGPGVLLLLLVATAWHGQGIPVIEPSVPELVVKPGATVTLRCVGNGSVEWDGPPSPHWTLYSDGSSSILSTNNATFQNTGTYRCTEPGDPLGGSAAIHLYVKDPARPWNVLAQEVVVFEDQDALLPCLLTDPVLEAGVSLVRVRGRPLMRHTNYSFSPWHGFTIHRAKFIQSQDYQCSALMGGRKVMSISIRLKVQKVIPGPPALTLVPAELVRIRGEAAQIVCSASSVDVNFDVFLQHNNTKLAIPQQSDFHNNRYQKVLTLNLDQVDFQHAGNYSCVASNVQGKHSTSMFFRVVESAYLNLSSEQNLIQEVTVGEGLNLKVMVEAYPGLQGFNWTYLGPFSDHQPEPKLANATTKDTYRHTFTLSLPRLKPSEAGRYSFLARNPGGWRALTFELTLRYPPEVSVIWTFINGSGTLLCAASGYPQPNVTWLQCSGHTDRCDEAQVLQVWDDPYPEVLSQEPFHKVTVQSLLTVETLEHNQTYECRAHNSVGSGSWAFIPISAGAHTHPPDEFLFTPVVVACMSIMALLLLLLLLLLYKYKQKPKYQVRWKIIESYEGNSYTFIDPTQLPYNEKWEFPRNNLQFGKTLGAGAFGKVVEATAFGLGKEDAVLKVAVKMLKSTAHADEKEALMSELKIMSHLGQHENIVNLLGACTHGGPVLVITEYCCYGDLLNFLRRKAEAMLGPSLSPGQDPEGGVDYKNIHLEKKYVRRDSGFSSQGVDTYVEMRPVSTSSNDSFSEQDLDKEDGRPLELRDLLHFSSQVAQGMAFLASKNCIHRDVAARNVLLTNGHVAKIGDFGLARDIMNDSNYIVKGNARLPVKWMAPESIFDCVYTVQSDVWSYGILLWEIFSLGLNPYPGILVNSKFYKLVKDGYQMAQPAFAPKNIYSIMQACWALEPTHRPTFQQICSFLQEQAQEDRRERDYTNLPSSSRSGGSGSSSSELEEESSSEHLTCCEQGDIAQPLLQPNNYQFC
Chain of Vascular endothelial growth factor receptor 3 (Homo sapiens) (P35916 whole entry): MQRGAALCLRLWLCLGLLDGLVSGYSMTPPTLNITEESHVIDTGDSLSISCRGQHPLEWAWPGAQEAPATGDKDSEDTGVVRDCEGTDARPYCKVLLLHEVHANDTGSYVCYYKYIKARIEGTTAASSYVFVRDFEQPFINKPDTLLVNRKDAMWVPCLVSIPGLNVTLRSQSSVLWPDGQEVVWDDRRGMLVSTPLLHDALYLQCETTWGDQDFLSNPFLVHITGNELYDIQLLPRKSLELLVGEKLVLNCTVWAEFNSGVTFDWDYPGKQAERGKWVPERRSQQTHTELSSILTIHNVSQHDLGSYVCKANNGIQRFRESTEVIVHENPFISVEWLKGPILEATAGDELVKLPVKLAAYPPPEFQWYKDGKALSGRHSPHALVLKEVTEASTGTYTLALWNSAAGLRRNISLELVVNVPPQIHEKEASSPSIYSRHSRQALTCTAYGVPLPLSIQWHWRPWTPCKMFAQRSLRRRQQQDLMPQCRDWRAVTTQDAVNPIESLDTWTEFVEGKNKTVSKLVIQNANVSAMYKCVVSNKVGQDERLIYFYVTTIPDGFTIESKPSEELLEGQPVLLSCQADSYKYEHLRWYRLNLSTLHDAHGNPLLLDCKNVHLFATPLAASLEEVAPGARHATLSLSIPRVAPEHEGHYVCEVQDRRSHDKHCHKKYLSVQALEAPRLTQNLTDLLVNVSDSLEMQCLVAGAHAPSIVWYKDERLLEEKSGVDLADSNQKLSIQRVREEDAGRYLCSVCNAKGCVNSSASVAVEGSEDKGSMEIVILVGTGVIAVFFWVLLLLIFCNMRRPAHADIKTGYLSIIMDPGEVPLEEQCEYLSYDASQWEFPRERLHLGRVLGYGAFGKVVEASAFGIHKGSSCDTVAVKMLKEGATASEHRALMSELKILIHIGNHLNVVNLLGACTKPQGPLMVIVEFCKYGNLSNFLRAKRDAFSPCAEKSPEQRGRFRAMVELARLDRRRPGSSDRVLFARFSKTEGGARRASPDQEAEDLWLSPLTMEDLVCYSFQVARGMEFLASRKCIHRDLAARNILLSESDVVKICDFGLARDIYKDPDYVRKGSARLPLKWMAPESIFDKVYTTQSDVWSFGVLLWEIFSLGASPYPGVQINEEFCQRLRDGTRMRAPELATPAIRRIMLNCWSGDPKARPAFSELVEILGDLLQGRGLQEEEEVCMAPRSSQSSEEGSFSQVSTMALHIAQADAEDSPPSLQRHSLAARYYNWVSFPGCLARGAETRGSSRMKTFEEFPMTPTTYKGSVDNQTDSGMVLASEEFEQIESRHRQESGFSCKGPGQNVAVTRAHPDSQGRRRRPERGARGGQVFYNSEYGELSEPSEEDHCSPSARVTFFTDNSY
Chain of Serine/threonine-protein kinase PLK1 (Homo sapiens) (P53350 whole entry): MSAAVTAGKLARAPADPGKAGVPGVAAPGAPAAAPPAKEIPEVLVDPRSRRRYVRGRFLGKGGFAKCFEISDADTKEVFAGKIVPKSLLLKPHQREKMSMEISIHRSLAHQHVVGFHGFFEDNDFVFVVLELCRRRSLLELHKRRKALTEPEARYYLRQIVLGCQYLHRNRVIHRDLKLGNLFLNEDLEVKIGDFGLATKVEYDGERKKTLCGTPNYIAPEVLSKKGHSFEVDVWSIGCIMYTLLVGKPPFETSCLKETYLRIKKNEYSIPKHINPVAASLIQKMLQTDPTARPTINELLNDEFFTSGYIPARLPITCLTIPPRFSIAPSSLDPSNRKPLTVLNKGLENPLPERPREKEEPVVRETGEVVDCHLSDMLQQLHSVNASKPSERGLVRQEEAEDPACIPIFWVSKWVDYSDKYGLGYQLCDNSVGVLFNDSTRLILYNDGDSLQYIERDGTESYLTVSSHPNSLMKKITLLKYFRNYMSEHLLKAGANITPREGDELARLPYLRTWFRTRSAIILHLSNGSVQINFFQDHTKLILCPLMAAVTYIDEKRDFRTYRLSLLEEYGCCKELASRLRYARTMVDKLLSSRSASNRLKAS
Chain of Tyrosine-protein kinase Fyn (Homo sapiens) (P06241 2-537 limits assumed): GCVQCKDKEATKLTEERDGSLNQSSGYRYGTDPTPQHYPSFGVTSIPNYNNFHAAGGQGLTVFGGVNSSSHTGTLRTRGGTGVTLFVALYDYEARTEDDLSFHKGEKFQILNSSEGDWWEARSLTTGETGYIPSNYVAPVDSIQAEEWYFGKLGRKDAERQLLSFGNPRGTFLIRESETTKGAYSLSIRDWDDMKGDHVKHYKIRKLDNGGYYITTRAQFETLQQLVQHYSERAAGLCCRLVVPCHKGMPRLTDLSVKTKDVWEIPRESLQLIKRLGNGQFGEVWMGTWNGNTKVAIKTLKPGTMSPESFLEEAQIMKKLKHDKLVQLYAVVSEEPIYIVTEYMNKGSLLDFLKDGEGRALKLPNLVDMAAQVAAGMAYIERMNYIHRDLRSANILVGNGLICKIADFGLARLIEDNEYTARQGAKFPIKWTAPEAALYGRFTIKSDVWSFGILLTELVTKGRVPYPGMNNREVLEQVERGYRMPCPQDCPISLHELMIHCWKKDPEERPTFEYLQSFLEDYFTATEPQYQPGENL

Usually inhibition stands for the drop in the measured response relative to a control, in per cent. Regarding `NS(=O)(=O)c1cccc(-c2cc3ccncc3cc2OCc2ccccc2)c1`, the inhibition came to 5.04% in assay [1]; 2.64% in assay [2]; 2.55% in assay [3]; 5.53% in assay [4]; 6.81% in [5]; 0.87% in assay [6]. For the same molecule, the inhibition in assay [7] was -0.35%; in assay [8] it was 5.92%; in assay [9], 3.78%; in assay [10] it was 2.36%; in assay [11], 5.52%; in assay [12] it was 3.05%. In addition, the inhibition is 4.2% in assay [13]; 7.53% in assay [14]; -1.3% in [15]; 15.2% in assay [16]; 18.5% in assay [17]; 4.7% in assay [18]. The results for the inhibition in assay [19] and in assay [20] were 5.36% and 4.1%, respectively.
